VCAM1 TNFa pot: enhances TNF alpha induced VCAM1 expression in HUVEC; HUVEC TNFa-stimulated VCAM-1 immunofluorescence, high-content imaging; scaled per plate to unstimulated/TNFa-only wells; activation, % at 2 µM; 0.19% of 93,000 active; AID 808;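 active = activation above the screen mean plus 3 SD, with well images confirming the hit on visual review, cut at about 28% in these data, passing the limit was not always enough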;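 also: signal is the number of cytoplasmic VCAM-1 stained grains per positive cell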
VCAM1 pot confirm: enhancers of VCAM1 induction in HUVEC – imaging, triplicate retest, confirmation. shares compounds with VCAM1 TNFa pot. HUVEC TNFa-stimulated VCAM-1 immunofluorescence imaging. activation, % at 2 µM. 230 tested, under 10 active. AID 1034;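 active = activation above 30% in triplicate retests at 2 µM, then confirmed by visual review of the well images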
Large screens that a line does not name were inactive (follow-up assays come after a bar, where shown). The entries come from a sample that favours hits as a whole.

C=C1N2CCC(CC2)C1(O)c1ccccc1C (stereo not drawn)	none
CCC(=O)c1cc(F)c(N2CCN(CC)CC2)cc1C	none
Cc1ccc(S(=O)(=O)N(C)CCCC(=O)N2CCN(c3ccccn3)CC2)cc1	VCAM1 TNFa pot 81 | VCAM1 pot confirm inactive
CCNc1ccc(P(=S)(N(C)C)N(C)C)cc1	none
C=CCn1c(O)c(C(C)=Nc2ccc(NC(C)=O)cc2)c(=O)[nH]c1=O	none
COc1ccc(CN2CC3CC(C2)c2cccc(=O)n2C3)cc1OC (stereo not drawn)	none
O=C(N/N=C1/CN2CCC1CC2)c1cccc(O)c1	none
CCOc1cccc(OCC)c2c(C)[n+](CC3CCCO3)c(C)c1-2 (stereo not drawn)	VCAM1 TNFa pot 32.0 | VCAM1 pot confirm inactive
CC12CCCCC1N(O)CN2O (stereo not drawn)	none
O=C(c1ccc2c(c1)ncn2C1CCCCC1)N1CCC2(CC1)OCCO2	none

Compound activity: PubChem, Columbia University Molecular Screening Center
